Results reported in PubChem BioAssay (NCATS).
Results filed as inconclusive are left out. Calls of active or inactive are those of the source. The call rests on the fitted dose curve; in most records, active means well fitted inhibition curve with a large enough effect; inconclusive means small, poorly fitted or top-dose-only effect; inactive means flat fitted curve, though single readings scatter.

tested on: TAB165; test: qHTS profiling for inhibitors of Plasmodium falciparum proliferation (AID 504749); further: nearly all actives have a fitted effect of over 60% in size;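 on activity, negative = inhibition: 0% = DMSO vehicle and full inhibition = artemisinin control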; details: P. falciparum in erythrocytes, SYBR Green DNA, 72 h; series mostly up to 28.7 µM; activity, negative = inhibition: at the top concentration
Procedure, shortened: (§1)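 Quantitative HTS: compounds pinned into medium, infected erythrocytes added (0.3% parasitemia, 2.5% hematocrit), 72 h culture at 37 C under 5% CO2. Saponin/Triton lysis with SYBR Green I, overnight RT, then fluorescence read.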
Potency means the concentration at half of the fitted maximal effect.

Question: With `COc1ccc2[nH]cc(CCNC(C)=O)c2c1` as the compound, how does the “activity, negative = inhibition” value read?
Answer: 0.0768% (inactive)

Question: For `Clc1ccc2nsnc2c1NC1=NCCN1`, which “activity, negative = inhibition” value is on record?
Answer: 15.3% (inactive)

Question: How did the “activity, negative = inhibition” value turn out when `NC(=O)OCC(COC(N)=O)c1ccccc1` was run?
Answer: 7.3% (inactive)

Question: Which “activity, negative = inhibition” value does the source give for `Cc1cnc(C(=O)NCCc2ccc(S(=O)(=O)NC(=O)NC3CCCCC3)cc2)cn1` here?
Answer: 0.282% (inactive)

Question: `CC(C)(Oc1ccc(C2CC2(Cl)Cl)cc1)C(=O)O` (stereo not given) was tested. Which “activity, negative = inhibition” value did it give?
Answer: 1.68% (inactive)

Question: With `CN(C)c1nc(N(C)C)nc(N(C)C)n1` as the compound, how does the “activity, negative = inhibition” value read?
Answer: 7.83% [at 12.8 µM] (inactive)

Question: Which “activity, negative = inhibition” value does the source give for `CC(=O)OCC(CCn1cnc2cnc(N)nc21)COC(C)=O` here?
Answer: 3.57% (inactive)

Question: For `N[C@@H](Cc1c[nH]c2ccc(O)cc12)C(=O)O`, which “activity, negative = inhibition” value is on record?
Answer: 6.94% (inactive)

Question: How did the Potency turn out when `O=c1c(O)c(-c2ccc(O)c(O)c2)oc2cc(O)cc(O)c12` was run?
Answer: 7.08 µM (active)

Question: For `CC[N+](CC)(CC)CCOc1cccc(OCC[N+](CC)(CC)CC)c1OCC[N+](CC)(CC)CC`, which “activity, negative = inhibition” value is on record?
Answer: -2.75% (inactive)

Question: Which “activity, negative = inhibition” value does the source give for `NCCCCCC(=O)O` here?
Answer: 1.34% [at 12.8 µM] (inactive)

Question: How did the “activity, negative = inhibition” value turn out when `O=C1N(c2ccccc2)c2ccccc2C1(Cc1ccncc1)Cc1ccncc1` was run?
Answer: -18.2% (inactive)

Question: `Cc1cc(C(C)(C)C)c(O)c(C)c1CC1=NCCN1` was tested. Which “activity, negative = inhibition” value did it give?
Answer: -5.29% (inactive)

Question: With `Nc1nc2c(ncn2COC(CO)CO)c(=O)[nH]1` as the compound, how does the “activity, negative = inhibition” value read?
Answer: 4.21% [at 12.8 µM] (inactive)

Question: Which “activity, negative = inhibition” value does the source give for `CN(C)C(=N)N=C(N)N` here?
Answer: 3.33% [at 12.8 µM] (inactive)

Question: With `NC(=O)NO` as the compound, how does the “activity, negative = inhibition” value read?
Answer: 7.69% (inactive)

Question: With `NC12CC3CC(CC(C3)C1)C2` as the compound, how does the “activity, negative = inhibition” value read?
Answer: 10.2% (inactive)

Question: `CC(C)(C)C(=O)Oc1ccc(S(=O)(=O)Nc2ccccc2C(=O)NCC(=O)O)cc1` was tested. Which “activity, negative = inhibition” value did it give?
Answer: 8.22% (inactive)

Question: Which “activity, negative = inhibition” value does the source give for `NCCS(=O)(=O)O` here?
Answer: 8.25% (inactive)

Question: Which Potency does the source give for `CCCNCC(O)COc1ccccc1C(=O)CCc1ccccc1` (stereo not given) here?
Answer: 0.447 µM (active)

Question: How did the “activity, negative = inhibition” value turn out when `O=C(c1ccc(F)cc1)C1CCN(CCn2c(=O)[nH]c3ccccc3c2=O)CC1` was run?
Answer: 1.74% (inactive)

Question: How did the “activity, negative = inhibition” value turn out when `Cn1cnc2c1c(=O)[nH]c(=O)n2C` was run?
Answer: 3.5% (inactive)

Question: With `C[C@](N)(Cc1ccc(O)c(O)c1)C(=O)O` as the compound, how does the “activity, negative = inhibition” value read?
Answer: 0.915% (inactive)

Question: With `NCCc1cnc[nH]1` as the compound, how does the “activity, negative = inhibition” value read?
Answer: 8.17% (inactive)

tested on: W2; test: as above; details: P. falciparum in erythrocytes, SYBR Green DNA, 72 h; series mostly up to 28.7 µM; activity, negative = inhibition: at the top concentration
Procedure, shortened: as §1

Question: With `COc1ccc2[nH]cc(CCNC(C)=O)c2c1` as the compound, how does the “activity, negative = inhibition” value read?
Answer: -2.17% (inactive)

Question: How did the “activity, negative = inhibition” value turn out when `Clc1ccc2nsnc2c1NC1=NCCN1` was run?
Answer: 5.51% (inactive)

Question: `Cc1cnc(C(=O)NCCc2ccc(S(=O)(=O)NC(=O)NC3CCCCC3)cc2)cn1` was tested. Which “activity, negative = inhibition” value did it give?
Answer: 9.74% (inactive)

Question: `CC(C)(Oc1ccc(C2CC2(Cl)Cl)cc1)C(=O)O` (stereo not given) was tested. Which “activity, negative = inhibition” value did it give?
Answer: -9.24% (inactive)

Question: For `CN(C)c1nc(N(C)C)nc(N(C)C)n1`, which “activity, negative = inhibition” value is on record?
Answer: 1.78% [at 12.8 µM] (inactive)

Question: For `CC(=O)OCC(CCn1cnc2cnc(N)nc21)COC(C)=O`, which “activity, negative = inhibition” value is on record?
Answer: -2.47% (inactive)

Question: With `N[C@@H](Cc1c[nH]c2ccc(O)cc12)C(=O)O` as the compound, how does the “activity, negative = inhibition” value read?
Answer: -2.08% (inactive)

Question: For `CC[N+](CC)(CC)CCOc1cccc(OCC[N+](CC)(CC)CC)c1OCC[N+](CC)(CC)CC`, which “activity, negative = inhibition” value is on record?
Answer: -8% (inactive)

Question: How did the “activity, negative = inhibition” value turn out when `NCCCCCC(=O)O` was run?
Answer: -9.49% [at 12.8 µM] (inactive)

Question: `O=C1N(c2ccccc2)c2ccccc2C1(Cc1ccncc1)Cc1ccncc1` was tested. Which “activity, negative = inhibition” value did it give?
Answer: -13.4% (inactive)

Question: How did the “activity, negative = inhibition” value turn out when `Cc1cc(C(C)(C)C)c(O)c(C)c1CC1=NCCN1` was run?
Answer: -12.3% (inactive)

Question: How did the “activity, negative = inhibition” value turn out when `Nc1nc2c(ncn2COC(CO)CO)c(=O)[nH]1` was run?
Answer: 12.6% [at 12.8 µM] (inactive)

Question: How did the “activity, negative = inhibition” value turn out when `CN(C)C(=N)N=C(N)N` was run?
Answer: -1.1% [at 12.8 µM] (inactive)

Question: For `NC(=O)NO`, which “activity, negative = inhibition” value is on record?
Answer: 3.41% (inactive)

Question: With `NC12CC3CC(CC(C3)C1)C2` as the compound, how does the “activity, negative = inhibition” value read?
Answer: -2.8% (inactive)

Question: Which “activity, negative = inhibition” value does the source give for `CC(C)(C)C(=O)Oc1ccc(S(=O)(=O)Nc2ccccc2C(=O)NCC(=O)O)cc1` here?
Answer: 5.33% (inactive)

Question: How did the Potency turn out when `Cc1ccc(-c2cc(C(F)(F)F)nn2-c2ccc(S(N)(=O)=O)cc2)cc1` was run?
Answer: 6.75 µM (active)

Question: How did the Potency turn out when `CCCNCC(O)COc1ccccc1C(=O)CCc1ccccc1` (stereo not given) was run?
Answer: 0.379 µM (active)

Question: Which “activity, negative = inhibition” value does the source give for `Cn1cnc2c1c(=O)[nH]c(=O)n2C` here?
Answer: 0.239% (inactive)

Question: For `C[C@](N)(Cc1ccc(O)c(O)c1)C(=O)O`, which “activity, negative = inhibition” value is on record?
Answer: -14.7% (inactive)

Question: Which “activity, negative = inhibition” value does the source give for `NCCc1cnc[nH]1` here?
Answer: -6.02% (inactive)
